These results are taken from PubChem BioAssay (NCI).

This is part of a sample that, as a whole, favours compounds with a hit. Of some 83,000 tested, about 20% had one in any assay.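 Note: values are percent growth. 100 is the growth of untreated cells, values between 100 and 0 indicate rising inhibition; between -100 and 0 indicates cell death.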 The source made the active and inactive calls. How the source made its calls: active means growth percent below 10; inactive means the rest.

The subject of this assay is HL-60(TB) leukemia. Kind of assay: NCI-60 one-dose screen, 48 h (100 = growth as untreated, 0 = no growth, -100 = all killed). As to conditions: 10 µM unless noted.
With `CCc1ccccc1-n1c(-c2ccc(OC)cc2)cc(-c2ccc(OC)cc2)c(C#N)c1=O`, the growth is 121% (inactive).

For `Cn1c(=O)c2c(nc(N3CCCC3)n2C)n(C)c1=O`, the growth was 95.4% (inactive).

Regarding `Cn1c2c(c3ccc(-c4ccn[nH]4)cc3c1=O)C(=O)c1ccccc1-2`, the growth was -17.7% (active).

Regarding `CCN(CC)CCCNC(=O)c1ccc(N)cc1`, the growth is 76.5% (inactive).

`O=C(Nc1cccc(C(F)(F)F)c1)Nc1ccc(OCc2nnc(-c3ccc(Cl)cc3)o2)c(F)c1`: the growth was 92.5% (inactive).

As to `COc1cc(/C=C\C(=O)O)ccc1OCc1ccccc1`, the growth is 122% (inactive).

For `COc1cc2cc(c1Cl)N(C)C(=O)C[C@H](OC(=O)[C@H](C)N(C)C(=O)CCS)C[C@]1(C)O[C@H]1[C@H](C)[C@@H]1C[C@@](O)(NC(=O)O1)[C@H](OC)/C=C/C=C(\C)C2`, the growth was -28% (active).

On to `CCC(C)C1NC(=O)C(NC(=O)c2c3nc4c(C(=O)NC5C(=O)NC(C(C)CC)C(=O)N6CCCC6C(=O)N(C)CC(=O)N(C)C(C(C)C)C(=O)OC5C)ccc(C)c4oc-3c(C)c(=O)c2N)C(C)OC(=O)C(C(C)C)N(C)C(=O)CN(C)C(=O)C2CCCN2C1=O` (configuration not stated), for which the growth is -13.9% (active).

Turning to `O=C(CCN1CCCC1)Nc1ccc2c(NCc3ccccc3)c3ccccc3nc2c1`, the growth was -40.8% (active).

In the case of `O=C1COCCN1c1ccc(NCc2cn(Cc3cccc4ccccc34)c3ccccc23)cc1`, the growth was 96.4% (inactive).

Take `Cc1ccc([N+](=O)[O-])c(C)n1`: the growth is 115% (inactive).

On to `O=C1NC(=S)N[C@H]1CC(=O)n1cnc2ccccc21`, for which the growth was 109% (inactive).

Turning to `CCCCCCOc1ccc(C(=N)N(CCCC)CCCC)c2ccccc12`, the growth is -49.6% (active).

On to `Cc1ccc(-c2ccc(/C=C(\C#N)c3nc(-c4ccco4)cs3)o2)cc1`, for which the growth was 101% (inactive).

As for `O=C1/C(=C/c2cccc(Br)c2)COc2ccc(O)c(O)c21`, the growth was -15.3% (active).

Take `Cc1cc2cn3c4ccc(O)cc4[nH]c(=O)c3c2cc1C`: the growth is -51.9% (active).

In the case of `CC/C(=C(/c1ccc(O)cc1)c1ccc(OCCN2CCCCC2)cc1)c1ccc(OC)cc1`, the growth is 81.6% (inactive).

Consider `CCC1(/C=N/NC(N)=S)NC(=O)NC1=O` (configuration not stated), for which the growth is 111% (inactive).

Take `COc1cc2c(cc1OC)C(=O)/C(=C/c1cccc(OCC(=O)c3ccccc3)c1)C2`: the growth is 89.8% (inactive).

As to `Cc1nc(Cl)c2c(n1)N(C)c1ccc(Cl)cc1C(C)C2` (configuration not stated), the growth was 72.2% (inactive).

Turning to `CN1CCN(CCCOc2cccc3nc(Nc4cc(Cl)cc(Cl)c4)ccc23)CC1`, the growth is 56.4% (inactive).

As for `COC(=O)OC1C(O[C@H]2C[C@H]3[C@@H]4CC=C5C[C@@H](O)CC[C@]5(C)[C@H]4CC[C@]3(C)[C@H]2[C@H](C)C(=O)CCC(C)C)OCC(O)C1OC1OCC(O)C(O)C1OC(=O)c1ccc(OC)cc1` (some centres not stated), the growth was -22.3% (active).

Take `COC(=O)[C@]12CC[C@@H](C)[C@H](C)[C@@H]1C1=CC[C@@H]3[C@@]4(C)C[C@@H](OC(=O)/C=C/c5ccccc5)[C@H](O)[C@@](C)(CO)[C@@H]4[C@H](O)C[C@@]3(C)[C@]1(C)CC2`: the growth was -20.6% (active).

As to `Nc1ccccc1C#C/C=C\C#Cc1cccc(O)c1`, the growth was 12.6% (inactive).

As to `COc1cccc(/C=N/NC(=S)NC2CC3CCC2C3)c1O` (configuration not stated), the growth was 71.3% (inactive).

Regarding `COc1ccc(-c2ccc(-c3ccc(C(=N)N)cn3)s2)cc1Cl`, the growth was -55.3% (active).

For the compound `Cc1ccc(NCCN(C)CC(C)O)c2c(=O)c3ccccc3sc12` (configuration not stated), the growth is 31.3% (inactive).
